# Only some compounds are listed: those with a hit (about 9.3% of all), similar ones and a draw of the others.
# FMDV inh – High Throughput Screening for Foot and Mouth Disease Virus Antivirals | 1.2% of 410,000 active | FMDV antiviral cell-based qHTS | Potency, µM (doses to about 57.9 µM), without a hit: at the top dose activity change, negative = inhibition, usual class: inhibitors | AID 1159524, 2015; calls by dose curve; tested in HEK293T cells; further: read-out not given here; potency means the concentration at half of the fitted maximal effect; nearly all actives have a fitted effect of over 45% in size
# VACV mCherry inh – qHTS for Stage-Specific Inhibitors of Vaccinia Orthopoxvirus: mCherry Reporter Primary qHTS; Vaccinia virus mCherry reporter infection, fluorescence; AID 720579, 2013; 0.63% of 310,000 active; Potency, µM (doses to about 36.5 µM), for the others: top-dose activity change, negative = inhibition, actives largely listed as inhibitors; calls by dose curve; tested in A549 cells; further: potency means the concentration at half of the fitted maximal effect; nearly all actives have a fitted effect of over 35% in size
# HCV inhibitor – qHTS Assay for Inhibitors of Hepatitis C Virus (HCV); 3.4% of 340,000 active; Huh7.5.1 HCVcc-Cre infection, luciferase reporter, 44 h; Potency, µM (highest dose often 41.8 µM), for inactives: at the top dose activity change, negative = inhibition, most hits filed as inhibitors; AID 651820, 2012; further: potency means the concentration at half of the fitted maximal effect
#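 Cells (1,000/well) were plated 4 h before compound, then infected with HCVcc-Cre virus (~0.5 moi). After 44 h further culture, infection was read as luciferase luminescence following a 15 min substrate incubation at room temperature.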
# HCMV antiviral – qHTS Assay for inhibitors of the human cytomegalovirus (HCMV) | activity change, negative = inhibition, % at 57.5 µM | 4.5% of 410,000 active | HFF cells, HCMV-luciferase reporter, 72 h; stronger effect = lower value; in the data active means activity change below about -60%; inconclusive means no clear call, values can overlap the other calls; inactive means above about -39%
#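 Human foreskin fibroblasts infected with luciferase-reporter HCMV at MOI 1 PFU/cell, compounds at two doses. Luciferase measured 72 h post infection; normalized to buffer-only basal and Salinomycin (10uM) controls.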
# Sm TGR inh – qHTS Assay for the Inhibitors of Schistosoma Mansoni Peroxiredoxins | Schistosoma mansoni thioredoxin glutathione reductase (TGR), Q962Y6 | purified TGR, DTNB reduction, TNB absorbance 405 nm | Potency, µM (top dose mostly 114 µM), for inactives: at the highest dose activity change, negative = inhibition, usual class: inhibitors | 3% of 360,000 active | AID 485364, 2010; further: potency means the concentration at half of the fitted maximal effect; nearly all actives have a fitted effect of over 60% in size
#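 TGR 20 nM + NADPH 100 uM (dispensed conc.), cpd preinc 15 min RT; start with NADPH (500 uM addition) then DTNB (15 mM addition). Kinetic TNB absorbance, 405 nm filter. Four-parameter Hill fit across titration.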
# Vaccinia Venus – qHTS for Stage-Specific Inhibitors of Vaccinia Orthopoxvirus: Venus Reporter Primary qHTS. Vaccinia virus Venus reporter expression, fluorescence. Potency, µM (doses to about 36.5 µM), for inactives: top-dose activity change, negative = inhibition, usual class: inhibitors. 0.46% of 330,000 active; calls by dose curve; tested in A549 cells; further: potency means the concentration at half of the fitted maximal effect; nearly all actives have a fitted effect of over 30% in size
# Starred values were filed as active, the others as inactive; i = inactive; u = inconclusive; x = no result given; [ ] = dose if it differs, or a comment. Unless noted, the call rests on the fitted dose curve; in most records, active means well fitted curve in the direction sought with a large enough effect; inconclusive means small, poorly fitted or top-dose-only effect, or another doubt; inactive means no such curve, though single readings can be large; an effect the other way counts as inactive or inconclusive. On the % scale 0 is the no-effect control and ±100 the full control effect.
SMILES,FMDV inh,VACV mCherry inh,HCV inhibitor,HCMV antiviral,Sm TGR inh,Vaccinia Venus
COc1cccc(NC(=O)c2ccc(CN3CCOCC3)cc2)c1,-5%,x,u,196,1%,1%
COc1ccc(S(=O)(=O)Nc2ccc3c(c2)[C@H]2C[C@H](CC(=O)NCC4CC4)O[C@@H](CO)[C@H]2O3)cc1,-22%,-8%,x,14,x,-8%
COc1ccc(CN(C)C(=O)c2cccc(C(=O)N(C)Cc3ccc(OC)cc3)c2)cc1,-24%,x,11µM*,-71*,-7%,x
CCCCC1=CC2=C(c3ccco3)C(=O)C(C)(OC(=O)c3ccc(OC)cc3)C(=O)C2=CN1CC(C)C (configuration not stated),-18%,-28%,15%,12,14µM*,-15%
CCC(=O)Nc1nc2ccccc2n1Cc1ccccc1,0%,x,u,-92*,0%,x
COc1ccc(C(NC(C)=O)c2ccc3cccnc3c2O)cc1OC (configuration not stated),x,7.9µM*,x,x,x,u
CCCc1nc2ccccc2c(C(=O)OC(C)C(=O)NCc2ccc3c(c2)OCO3)c1CC (configuration not stated),u,u,u,-35,-7%,10µM*
S=C(NCc1ccco1)N/N=C/c1cccnc1,-6%,x,7%,-68*,-22%,x
COC(=O)C1=C(c2ccc(-c3ccccc3)c(F)c2)C[C@@H]2CC[C@H]1N2C(=O)N1CCC(O)CC1,u,u,u,u,-9%,u
CCc1cc(=O)n2c([nH]c3ccccc32)c1C#N,14%,-22%,13%,44,-17%,-11%
Nc1ccccc1SC(CC(=O)c1ccccc1)c1ccc([N+](=O)[O-])cc1 (configuration not stated),10%,u,x,64,x,-12%
O=C(Nc1nncs1)c1ccc(F)c(S(=O)(=O)N2CCCCC2)c1,-4%,-12%,19%,11,-13%,6%
C=CCNC(=O)CC(=O)N/N=C/c1cccc(Br)c1,x,-3%,5%,-5,0%,-15%
CCCCOc1ccc(C(=O)Nc2ccc(CN3CCOCC3)cc2)cc1,u,x,10µM*,u,5%,x
COC(=O)Cc1[nH]n(-c2ccccc2)c(=O)c1C(C)=Nc1ccccc1,57%,-7%,1%,u,1%,-2%
CC1(C)CC(=O)c2cc(C(=O)Nc3ccccc3Cl)c(=O)n(-c3ccc(Cl)cc3)c2C1,0%,1%,x,-13,-2%,-12%
O=C1CC(Cc2ccccc2)C(=O)N1c1ncccn1 (configuration not stated),2%,i,22%,35,50µM*,-11%
O=C(NCCc1csc(-c2cccnc2)n1)c1c(F)cccc1F,12%,-5%,11µM*,u,29%,-14%
CC(=O)c1cccc(CN2CCCC(CCC(=O)NCc3ccccc3F)C2)c1 (configuration not stated),-3%,2%,1%,5,-19%,6%
CN1CCN(S(=O)(=O)c2ccc(Sc3nnnn3-c3ccccc3)c([N+](=O)[O-])c2)CC1,20µM*,-13%,13%,12,7.1µM*,-5%
Cc1ccc(N2C(=O)C(Cl)=C(Nc3c(C)n(C)n(-c4ccccc4)c3=O)C2=O)cc1,x,-12%,8%,-14,8.9µM*,0%
O=C(Cn1c(=O)oc2cc(S(=O)(=O)N3CCCC3)ccc21)N1CCN(c2ccccn2)CC1,0%,i,u,-15,-4%,-9%
CC(=O)c1c(OC(=O)c2ccccc2)c2ccccc2n1C,x,-11%,4%,12,1%,-8%
COC(=O)c1ccc(NC(=O)CSc2nccn2CCc2ccccc2)cc1,24%,-3%,-1%,u,3%,-20%
CCC(=O)c1ccc(OCC(=O)NC2CCN(Cc3ccccc3)CC2)cc1,-2%,x,u,-105*,x,x
SMILES,FMDV inh,VACV mCherry inh,HCV inhibitor,HCMV antiviral,Sm TGR inh,Vaccinia Venus
COC(=O)[C@H](CC(C)C)N(Cc1ccccc1)S(=O)(=O)N(Cc1ccc(OC)cc1)[C@@H](CC(C)C)C(=O)OC,u,-29%,-8%[8.37 µM],-66*,x,5%
O=C1c2cccc3c(N4CCCCC4)ccc(c23)C(=O)N1c1cccc(O)c1,-10%,-19%,u,-84*,x,151%
COc1ccc(/C=C2\SC(=S)N(C(Cc3ccccc3)C(=O)O)C2=O)cc1 (configuration not stated),-20%,1%,17%,8,7%,6%
COc1ccc(-c2cc(C3CCNCC3)[nH]n2)cc1,2%,x,-11%,8,45µM*,x
CCOc1ccc(CC(=O)Nc2sc(Cc3ccccc3)c(C)c2C(N)=O)cc1OCC,-22%,x,-16%,-1,-13%,x
CCN1CCCC1CNC(=O)c1ccc2c(c1)N(Cc1ccccc1F)C(=O)c1ccccc1S2(=O)=O (configuration not stated),35%,x,10µM*,-22,-5%,x
COc1ccc(NC(=O)Cc2ccc(Cl)cc2Cl)cn1,-13%,i,-4%,-101*,-15%,-4%
COc1ccc([N+](=O)[O-])cc1NC(=O)C(C)N(C)Cc1cccc(OC)c1OC (configuration not stated),u,-26%,35µM*,-33,0%,-17%
CCN(CC)C(=O)c1sc2c(c1C)c(=O)n(Cc1ccccc1)c(=O)n2Cc1ccccc1C,u,-24%,x,0,0%,-19%
Cc1ccsc1C(=O)OCC(=O)NCCCc1ccccc1,11%,x,1%,-39,0%,x
CC(C)(C)c1cc(C(=O)CCN2CCOCC2)cc(C(C)(C)C)c1O,-15%,11µM*,-23%,-77*,3.5µM*,u
O=[N+]([O-])c1ccc(Oc2ccc(C(F)(F)F)cn2)cc1,-12%,i,-5%,-1,-4%,8%
CC(=O)c1c(C)c(C)c2n1CCn1c(C)ccc1-2,3%,x,u,-30,13µM*,x
COc1ccccc1CNC(=O)CS(=O)(=O)Cc1nc(-c2ccccc2C)oc1C,-9%,-5%,x,0,-35%,0%
CCCCNC(=O)CC1C(=O)N(Cc2ccccc2)C(C)c2nc3ccccc3n21 (configuration not stated),28%,x,-15%,-2,-2%,x
COc1cccc(CNC(=O)CN2C(=O)CCn3nc(-c4cn(C)c5ccccc45)cc32)c1OC,5%,-16%,x,8,16µM*,10%
Cc1ccccc1-n1nnnc1SCC(=O)c1c(N)n(C)c(=O)n(C)c1=O,-5%,-3%[7.34 µM],10%,2,-11%,-1%[7.34 µM]
